# Measured values: PubChem BioAssay AID1745850 (National Center for Advancing Translational Sciences (NCATS), 2022)
# The campaign covered roughly 2,100 compounds. About 260 (12%) were called active. About 58% were inconclusive and are not listed. Calls follow the shape of the dose curve; as a rule, active = well fitted cell-killing curve with a large enough effect; inconclusive = small, poorly fitted or top-dose-only effect, or effect the other way; inactive = flat fitted curve, though single readings scatter. This is one part of the list. A call without a number means that no potency is given here.
# Assay: Viability Counterscreen for Confirmatory qHTS for Inhibitors of ATXN expression; also: nearly all actives have a fitted effect of over 50% in size
# Conditions: HEK-293 ATXN2-luc cells viability, CellTiter-Fluor, 24 h
# Outline: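 Cells with an ATXN2-luciferase reporter were dosed in a dilution series for 24 h at 37 degrees C. Viability was read first with Gly-Phe-AFC at 25 uM final (fluorescence, ex 405/em 540), then SteadyGlo luminescence. Medium-only wells defined 100% inhibition.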
# Potency is read from the fitted curve at half-maximal effect.
row,SMILES,Potency
1,O=C(N/N=C/c1cc(Cl)ccc1O)c1cccnc1,inactive
2,O=C1/C(=C/c2ccncc2)CCC/C1=C\c1ccncc1,10 µM (active)
3,CCc1cc(-c2[nH]ncc2-c2ccc(OC)cc2)c(O)cc1O,inactive
4,CC(=O)Nc1ccc(CNc2nc3cc(-c4ccccc4C)sc3c(=O)n2C)cc1,inactive
5,CC(Sc1nnc2c(n1)[nH]c1ccccc12)C(=O)N(C)C1CCCCC1 (stereo not drawn),20 µM (active)
6,CCc1nc2ccccc2c(C(=O)OCC(=O)Nc2ccc(NC(C)=O)cc2)c1C,inactive
7,Clc1ccc(CSc2ccc(-c3ccccn3)nn2)cc1,inactive
8,Brc1cnc2nc(SCc3nc4ccccc4[nH]3)[nH]c2c1,inactive
9,O=c1c2c3c(sc2ncn1/N=C/c1ccc([N+](=O)[O-])o1)CCCC3,3.55 µM (active)
10,COc1ccc(C2CC(c3ccccc3C(F)(F)F)=NN2c2ccc(S(N)(=O)=O)cc2)cc1 (stereo not drawn),inactive
11,N#Cc1c(Oc2ccc3ccccc3c2)sc(C(=O)c2ccccc2)c1N,inactive
12,Cc1ccc(Cl)cc1-c1ccc(C=Nc2ccc(N3CCOCC3)cc2)o1,inactive
13,CCOC(=O)N1CCN(c2ccnc3cc(Cl)ccc23)CC1,inactive
14,CN1Cc2c(N3CCOCC3)nc3sc(C(=O)c4ccccc4)c(N)c3c2CC1(C)C,inactive
15,NC(N)=N/N=C/c1ccc2cccc(OCc3ccccc3)c2n1,15.8 µM (active)
16,CCn1c(C)cc(C(=O)COC(=O)c2ccccc2[N+](=O)[O-])c1C,inactive
17,COc1ccc(-c2cc(CNc3nc(NC(C)C)nc4cc(-c5ccccc5)sc34)on2)cc1,22.4 µM (active)
18,Cc1ccc(-c2cc(C(=O)NCCCN3CCOCC3)no2)cc1,inactive
19,Cc1cc(Cl)ccc1OCCCC(=O)NNC(=O)c1ccccc1O,inactive
20,CC(C)C(=O)NC(c1cccc([N+](=O)[O-])c1)c1ccc2cccnc2c1O (stereo not drawn),7.94 µM (active)
21,CN(C)CCNc1cccc2sc3ccc(O)cc3c(=O)c12,22.4 µM (active)
22,CC[n+]1c(/C=C/c2c[nH]c3ccccc23)ccc2cc(C)ccc21,15.8 µM (active)
23,COc1ccc(CCNC(=O)c2cc3c(F)cccc3s2)cc1OC,inactive
24,CC(NC(=O)Nc1cccc([N+](=O)[O-])c1)c1ccc2c(c1)OCO2 (stereo not drawn),inactive
25,NS(=O)(=O)c1ccc(N2N=C(c3ccccc3)CC2c2ccc(F)cc2)cc1 (stereo not drawn),inactive

row,SMILES,Potency
1,CN(C)CCNc1ncnc2c1sc1nc(N3CCCC3)c3c(c12)CC(C)(C)OC3,25.1 µM (active)
2,CC1CCN(C(=O)c2cc3nc(-c4ccccc4)cc(-c4ccccc4)n3n2)CC1,inactive
3,CCc1nc2c(OCCOc3ccc(F)cc3)cccn2c1N(C)C(=O)c1ccco1,inactive
4,O=C(Nc1cccc2ccccc12)OC1C=CS(=O)(=O)C1 (stereo not drawn),inactive
5,O=C(N/N=C/c1cc([N+](=O)[O-])ccc1O)c1ccc(COc2ccc3c(c2)CCC3)o1,11.2 µM (active)
6,O=C(Nc1nccs1)c1cccc(N2C(=O)c3cccc4c([N+](=O)[O-])ccc(c34)C2=O)c1,inactive
7,COc1ccc(CN(C)C(=O)c2cccc(NC(=O)CC3SC(N4CCCCC4)=NC3=O)c2)c(OC)c1 (stereo not drawn),35.5 µM (active)
8,O=C(CNC(=O)C1COc2ccccc2O1)N/N=C/c1ccc(O)cc1O (stereo not drawn),inactive
9,O=C(NNCc1ccccc1)c1ccccc1,inactive
10,CC(C)C[C@H](N)c1cn([C@@H](CCCCN)C(=O)N2CCNCC2)nn1,inactive
11,COc1ccc(Cl)cc1S(=O)(=O)N1CCN(C(=O)c2n[nH]c(=O)c3ccccc23)CC1,inactive
12,CC1(C)Cc2c(c(N3CCOCC3)nc3sc4c(NN)ncnc4c23)CS1,25.1 µM (active)
13,NS(=O)(=O)c1ccc(CCNC(=O)c2cc(-c3ccccn3)nc3ccc(Br)cc23)cc1,35.5 µM (active)
14,CCOC(=O)Nc1ccc(N2CCOCC2)c(S(=O)(=O)Nc2ccc(Cl)cc2)c1,inactive
15,CCCCC(=O)NC(c1ccc(N(CC)CC)cc1)c1ccc2cccnc2c1O (stereo not drawn),inactive
16,CCCCCC(=O)N/N=C(\C)c1ccccn1,inactive
17,Cn1c(SCC(=O)N/N=C/c2ccc([N+](=O)[O-])s2)nnc1-c1ccccc1,22.4 µM (active)
18,CN(C)C(=O)c1cccc(-c2cnc3c(NC=O)cc(-c4ccc(F)cc4)cn23)c1,inactive
19,COCCNc1nc(-c2cc(C)n(CCc3ccc(OC)cc3)c2C)cs1,inactive
20,Cc1ccc(NC(=O)CSc2ccc(Br)cc2)cc1S(=O)(=O)N1CCOCC1,inactive
21,O=C(Cn1cnc([N+](=O)[O-])c1)Nc1cc(Oc2ccc(Cl)cc2Cl)cc([N+](=O)[O-])c1,3.16 µM (active)
22,CCCCN1C(=O)/C(=C2/Sc3ccccc3N2C)S/C1=N\c1ncn[nH]1,inactive
23,COC(=O)c1ccc(/C=C2/SC(=S)N(CCCC(=O)Nc3ccccn3)C2=O)cc1,28.2 µM (active)
24,CCC(C)Sc1cc(C(F)(F)F)c(C(=O)Nc2ccc(Cl)cc2)cn1 (stereo not drawn),inactive
25,O=[N+]([O-])c1ccc(O)c(/C=N/Nc2ncnc3c2cnn3-c2ccccc2)c1,12.6 µM (active)

row,SMILES,Potency
1,O=C(CSc1nc2ncc(Cl)cc2[nH]1)Nc1cccc(F)c1,inactive
2,CCOc1cc(C=C(C(=O)OC)C(=O)OC)ccc1OCc1ccc([N+](=O)[O-])cc1,28.2 µM (active)
3,COc1cc([N+](=O)[O-])cc(/C=N/NC(=O)c2ccc(NC(=O)c3ccc(C)cc3)cc2)c1O,1.78 µM (active)
4,CCC(C)(C)c1ccc(OCCCC[n+]2ccc(C)cc2)c(C(C)(C)CC)c1,inactive
5,CSc1sc(C(=O)NN)c2c1C1(CCC2)SCCS1,inactive
6,Cc1onc(-c2ccccc2)c1C(=O)Nc1ccc(S(=O)(=O)NC(C)(C)C)cc1,inactive
7,CC(C)C(=O)NC(c1ccccc1)c1cc([N+](=O)[O-])c2cccnc2c1O (stereo not drawn),22.4 µM (active)
8,CCOc1ccc(NC(=O)Nc2nnc(CC(=O)NCc3ccccc3)s2)cc1,inactive
9,CC(C)(C)c1ccc(Oc2ccc(N)cc2)cc1,inactive
10,Nc1nc(NCCCN2CCOCC2)nc(Nc2ccccc2F)c1[N+](=O)[O-],inactive
11,[O-][n+]1c2ccccc2cc2ccccc21,inactive
12,O=c1c2ccccc2sc2c(CO)ccc(NCCN3CCCCC3)c12,22.4 µM (active)
13,Cc1c(C(=O)NCc2ccc(C(F)(F)F)cc2)sc(=O)n1Cc1cccc(F)c1,inactive
14,COc1cc2ccnc(Cc3cccc(OC)c3OC)c2cc1OC,inactive
15,COc1ccccc1Cc1c(-c2ccco2)nc2c(C)cc(Br)cn12,10 µM (active)
16,COc1ccc(O)c(/C=N/NC(=O)c2ccc(OCc3cccc(Br)c3)cc2)c1,inactive
17,Cc1cc(C2=NNC(=NC3CC3)SC2)c(C)n1-c1ccccc1F,inactive
18,O=C(NC(=S)N1CCN(c2ccc(F)cc2)CC1)c1cccs1,inactive
19,Cn1c(=O)c2c(nc(SCCN3CCOCC3)n2Cc2cccc3ccccc23)n(C)c1=O,inactive
20,O=C(Nc1cccc(S(=O)(=O)C(F)F)c1)c1ccc(Cl)c(S(=O)(=O)N2CCOCC2)c1,28.2 µM (active)
21,CCCC(=O)N1CCCC(c2cc(C(=O)Nc3ccccc3)no2)C1 (stereo not drawn),inactive
22,CC1(C)CC(N2CCN(Cc3ccccc3)CC2)=CC(=[N+]2CCCCC2)C1,inactive
23,COc1cc2c(C(=O)N3CCOCC3)c(CSc3ccccc3)n(C)c2cc1Br,inactive
24,CC(C)=CCc1ccc(O)c(=O)cc1C(C)C,inactive
25,O=C(N/N=C/c1ccc(O)cc1O)c1ccncc1,inactive

row,SMILES,Potency
1,O=C1CCCC(O)=C1C=NCc1ccccc1,inactive
2,Cc1cc(C)nc(NNS(=O)(=O)c2ccc(F)c(Cl)c2)n1,inactive
3,Cc1cccc(OCCSc2nc3ncnc(N)c3[nH]2)c1,inactive
4,O=C(Nc1cccc2cccnc12)c1csc(COCCO)n1,inactive
5,Cc1[nH]c(=O)c(C(=O)/C=C/c2ccccc2)c2c1CCCC2,20 µM (active)
6,Cc1ccccc1C(=O)/C(C#N)=N/Nc1c(C)n(C)n(-c2ccccc2)c1=O,10 µM (active)
7,CC1CCCN(c2ncnc3c2cnn3-c2ccc(Cl)cc2)C1 (stereo not drawn),inactive
8,CCn1ccnc1CN1CCCC(C(=O)c2ccc3cc(OC)ccc3c2)C1 (stereo not drawn),inactive
9,Cc1ccc(Cc2cnc(N3C(=N)SC(C)C3=O)s2)cc1 (stereo not drawn),inactive
10,COc1cc(/C=C2\COC/C(=C\c3cc(OC)c(OC)c(OC)c3)C2=O)cc(OC)c1OC,1.78 µM (active)
11,NC1=NC[C@H](Cc2ccccc2)N1CCCCC1CCCCC1,inactive
12,O=C(Nc1ccc(Cl)c(Cl)c1)Nc1nnc(CSc2ccccc2)s1,2.51 µM (active)
13,Cc1ccnc(N2C(=O)c3cccc4c([N+](=O)[O-])ccc(c34)C2=O)c1,inactive
14,C=CCN(C(=O)CSc1nc2c(sc3ccccc32)c(=O)n1CCN(CC)CC)c1ccccc1,25.1 µM (active)
15,COc1ccc(Cn2c(O)c(/C=N/NC(=O)c3cccnc3)c3ccccc3c2=O)cc1,inactive
16,COc1ccc(C2CC(c3cccc(Br)c3)=NN2c2ccc(S(N)(=O)=O)cc2)cc1 (stereo not drawn),inactive
17,Cc1nc(-c2ccc(Cl)cc2)sc1C(=O)NN,inactive
18,COc1ccc(C(=O)NC(=S)NNC(=O)c2cnccn2)cc1,inactive
19,COc1ccc(-c2n(CC(=O)OC3CC(C)CCC3C(C)C)c3ccccc3[n+]2C)cc1 (stereo not drawn),10 µM (active)
20,Cc1ccsc1/C=C/C1=Cc2c(sc(NC(=O)CSc3n[nH]c(N)n3)c2C#N)C(C)(C)C1,inactive
21,O=C(Nc1ccccc1C(=O)Nc1nnc(C(F)(F)F)s1)c1ccccc1,3.98 µM (active)
22,Cc1nn(-c2ccccn2)c2c1C(=O)CC(C)(C)C2N=[N+]=[N-] (stereo not drawn),inactive
23,CCn1cc(C(=O)NCc2cccc(F)c2)c(=O)c2cc(F)c(N3CCN(C(=O)c4ccco4)CC3)cc21,22.4 µM (active)
